# Screening data deposited in PubChem BioAssay by several laboratories.
# An excerpt weighted towards active compounds, which were near 2.3% of everything screened.
# H9c2 TAG inh: inhibitors of triacylglycerol accumulation; H9c2 cells, Nile Red lipid (TAG) fluorescence; cells loaded with 200 µM oleic acid; inhibition, % at 12.5 µM; actives 0.66% (n = 230,000); AID 651582;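 active = pattern-corrected inhibition of lipid staining of at least 50% with the nuclear-stain viability signal not falling by more than 50%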;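 note: 0% = DMSO wells and 100% = triacsin C control wells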
# aSyn UTR inh: MLPCN primary screen, SNCA 5' untranslated region; alpha-synuclein 5'UTR reporter, inhibitor activity; inhibition, % (tested at 7.5 µM); actives 0.82% (n = 300,000); AID 1813; in the data active = inhibition above about 60%; inconclusive = no clear call, values can overlap the other calls;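 note: H4 neuroglioblastoma cells stably carrying SNCA 5'UTR luciferase fusion; 0% = DMSO wells and 100% = positive control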
# Gli-Sufu antag: Gli-Sufu pathway antagonism; Sufu-KO-LIGHT fibroblasts, Gli luciferase reporter luminescence; inhibition, % at 5 µM; actives 0.74% (n = 340,000); AID 588413;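 active = inhibition above about 55%, limit read from the data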;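 note: 0% = DMSO-treated cells and 100% = wells with medium but no cells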
# Shn3 inh set2: reduces Shn3 3'UTR luciferase signal in osteoblasts; Clone20 osteoblast Shn3 3'UTR firefly luciferase, 24 h; inhibition, % at 12.5 µM; actives 0.52% (n = 360,000); AID 588674;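 active = mean inhibition of at least 75% with every replicate also reaching 75%; inconclusive = mean inhibition at least 75% but some replicate below; inactive = mean inhibition below 75%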;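 note: 0% = median of neutral control wells and 100% = pilot-screen positive control compound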
# 697 NFkB inh: lowers PMA/ionomycin-induced NF-kB signal in 697 B cells | 697 B-cell NF-kB luciferase reporter, 16 h | inhibition, % at 4 µM | actives 0.33% (n = 330,000) | AID 435022; in the data active = inhibition above about 35%
# Jurkat NFkB inh: lowers PMA/ionomycin-induced NF-kB signal in Jurkat cells | PMA/ionomycin-induced NF-kB luciferase reporter, luminescence | actives 0.53% (n = 330,000) | inhibition, % at 4 µM | AID 435003; in the data active = inhibition above about 50%
# An asterisk follows results filed as active; ? = inconclusive; . = no result given.
SMILES,H9c2 TAG inh,aSyn UTR inh,Gli-Sufu antag,Shn3 inh set2,697 NFkB inh,Jurkat NFkB inh
Cc1ccc2c(Cl)cc(Cl)c(O)c2n1,16.8,.,59.5*,66.0,.,.
O=C1c2ccccc2C(=O)C12OC2c1ccc(Cl)cc1Cl (stereo not drawn),31.0,.,25.8,95.1*,.,.
COc1ccc(NC(=S)N2c3ccccc3CC2C)cc1OC (stereo not drawn),-6.0,-20.1,2.2,14.4,-5.7,2.6
Cc1cccc(C(=O)O/N=C/c2c(N3CCOCC3)n(C)c3ccccc23)c1,.,71.7*,.,.,-16.5,17.5
COc1ccc(NC(=O)/C=C/c2cc(Br)ccc2OC)cc1,14.6,-18.1,-8.0,1.3,-29.1,-33.0
O=C1CC(=O)OC(c2ccc([N+](=O)[O-])cc2)O1,4.2,.,.,97.5*,.,.
CCN(CC)C(=O)C1=C(C)N(CCCOC)C(=O)C(CC(=O)NCc2cccc3ccccc23)C1 (stereo not drawn),-2.2,.,.,5.3,.,.
Cn1cccc1C(=O)NC(=O)COC(=O)c1ccc(S(C)(=O)=O)c([N+](=O)[O-])c1,-6.1,.,-1.3,98.2*,-2.3,-4.1
Nc1nnc(SCC(=O)Nc2ccc(N3CCOCC3)cc2)s1,9.8,4.6,-16.1,91.0*,17.7,-13.9
CCSc1nc(-c2ccccc2)nc(C(Cl)Cl)n1,68.3,123.0*,15.3,23.3,-6.9,-7.0
COC(=O)c1ccc(C)c(NS(=O)(=O)c2ccc(C)c([N+](=O)[O-])c2)c1,-2.2,3.2,1.2,-4.4,10.6,6.9
COc1ccc(C=C2C(=O)c3ccccc3C2=O)cc1O,13.7,-4.2,-3.1,8.3,14.8,16.7
CCOC(=O)c1ccc(N/C=C/C(=O)c2ccccc2)cc1,-26.6,-188.3,-106.1,-80.9,-99.1,-92.9
COc1ccc(OC)c(N/C=C/C(=O)c2ccccc2)c1,.,82.7*,-35.3,33.6,-219.8,-12.0
CC1OC2CC(=O)OC2C2=C1C(=O)c1c(O)cccc1C2=O (stereo not drawn),.,.,.,93.8*,.,.
CCOC(=O)COc1cc(=O)n(CC)c2ccccc12,12.8,-10.9,-5.0,-11.3,25.7,-0.1
COCC1CCCN(C(=O)c2cc(COc3ccc4ncccc4c3)on2)C1 (stereo not drawn),-19.3,6.6,55.8*,63.5,15.6,47.2
CC(=O)NC1=C(Nc2ccc(N(C)C)cc2)C(=O)c2ccccc2C1=O,.,-19.8,-58.9,-5.6,-185.3,-128.3
CN1CCN(/N=C/c2ccc(N(c3ccccc3)c3ccccc3)cc2)CC1,2.7,70.6*,-8.0,1.5,-32.4,-12.1
COC(=O)c1ccc(COC(=O)c2ccc(SC)cc2OC)cc1,.,-115.0,-29.3,-59.3,-54.8,-31.4
COc1ccc2c(c1)c1ccc3c(c1n2C)C(=O)C=CC3=O,.,.,-3.8,96.2*,-34.7,13.9
COc1ccccc1-c1cc(C(=O)N/N=C/c2sccc2C)c2ccccc2n1,-16.9,39.0,0.5,27.1,9.9,15.5
Cc1ccccc1NC(=O)Nc1nc(C(N)Cc2ccccc2)cs1 (stereo not drawn),31.8,.,.,-4.4,.,.
COc1cc(C(=O)Nc2cc(-c3ccccc3)[nH]n2)cc(OC)c1OC,.,-5.4,9.4,20.0,29.1,7.5
Cc1ccc(NC2=C/C(=N/S(=O)(=O)c3cccs3)c3ccccc3C2=O)cc1C,.,-155.4,1.8,-4.7,.,.
SMILES,H9c2 TAG inh,aSyn UTR inh,Gli-Sufu antag,Shn3 inh set2,697 NFkB inh,Jurkat NFkB inh
CCCCN1C(C)=CC(=C2C(=O)c3ccccc3C2=O)C=C1C,11.4,46.4,-42.2,14.8,-114.2,-132.2
CCn1cc(C(=O)N2CCCC2)c(=O)c2cc(S(=O)(=O)N(C)C)ccc21,.,-1.5,2.0,8.0,8.8,-3.5
O=C(N/N=C/c1ccccc1Cl)c1ccncc1,.,0.9,5.4,-3.0,4.5,-5.3
O=C(NC(c1ccccc1)c1cc(Cl)c2cccnc2c1O)c1cccnc1 (stereo not drawn),.,99.7*,.,.,-11.6,19.9
COc1ccccc1/C=N/Nc1nncc2ccccc12,-5.3,-131.5,-50.8,-20.1,-44.2,-68.2
CCOC(=O)c1[nH]c(C)c(C(=O)Nc2ccc(C)c(F)c2)c1C,.,-9.7,-17.5,4.4,-10.8,25.9
CCN(CCCNC(=O)COc1cc(=O)n(CC)c2ccccc12)c1ccccc1,.,4.8,17.4,17.6,5.1,2.1
